The full list was thinned out, with hits kept by preference.
14-3-3g Raf: modulators of 14-3-3 gamma protein binding, primary screen, biochemical, fluorescence polarization; AID 422, 2006; inhibition, % at 40 µM; hit rate 0.19% among 160,000; 14-3-3 protein gamma (Homo sapiens), P61981; FP, 14-3-3gamma / TMR-pS259-Raf peptide binding; in the data active means inhibition above about 30%;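 further: 0% = protein plus tracer without compound and 100% = blank with tracer alone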
Target sequence (P61981 whole entry, looked up): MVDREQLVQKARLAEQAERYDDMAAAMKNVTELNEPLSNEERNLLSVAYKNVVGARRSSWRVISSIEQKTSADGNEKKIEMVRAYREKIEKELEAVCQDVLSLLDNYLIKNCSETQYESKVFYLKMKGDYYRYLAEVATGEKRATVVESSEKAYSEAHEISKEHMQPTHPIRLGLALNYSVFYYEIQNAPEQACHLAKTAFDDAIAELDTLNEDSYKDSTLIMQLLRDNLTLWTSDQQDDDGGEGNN
* = called active by the depositor; + = active, no number; ! = not active in a repeat.

SMILES	14-3-3g Raf
CCOC(=O)C1=C(C)NC2=C(C(=O)CC(C)(C)C2)C1c1ccccn1 (stereo not drawn)	-5
O=C(CSc1ccc2c3c(cccc13)C(=O)c1ccccc1-2)Nc1ccccc1	-95
Cc1nc(N=Nc2ccc(S(=O)(=O)O)cc2S(=O)(=O)O)c(COP(=O)(O)O)c(C=O)c1O	35*
Cn1c(=O)c(NC2CCCCC2)c2c3c(cccc31)C(=O)c1ccccc1-2	32*
NC1=CC(=O)c2cccc3cccc1c23	80*!
CCCCN(Cc1ccccc1)C(=O)CN1C(=O)C2C3C=CC(C3)C2C1=O (stereo not drawn)	-7
c1coc(-c2c3c(nc4ccc5ccccc5c24)CCCC3)c1	-48
Cc1ccc(C)c(Nc2ccc3nonc3c2[N+](=O)[O-])c1	-10
COc1cccc2c1C(=O)c1c(O)c3c(c(O)c1C2=O)C[C@@](O)(C(=O)CO)C[C@@H]3O[C@H]1C[C@H](N)[C@H](O)[C@H](C)O1	57*
CCSc1nnc2c(n1)OC(c1ccccc1F)Nc1ccccc1-2 (stereo not drawn)	3
Oc1ccc(Cl)cc1C=Nc1ccc2nc(-c3ccccc3)[nH]c2c1	30*
COC(=O)C1=C(C)N=C2SCCC(=O)N2C1c1cccc(Oc2ccccc2)c1 (stereo not drawn)	1
CCOC(=O)SC1=N/C(=C\c2ccc(N(C)C)cc2)C(=O)S1	-63
COc1ccc([N+](=O)[O-])cc1CSc1nc2ccc(N3C(=O)c4ccc([N+](=O)[O-])cc4C3=O)cc2s1	-2
Cc1ccc(O)c(N=Cc2ccc(OCc3ccccc3)cc2)c1	-19
CC1=CC(C#N)(C#N)C(C#N)(C#N)C(c2ccccc2)N1 (stereo not drawn)	73*
O=c1oc2ccccc2cc1-c1cn(-c2ccccc2)c(=O)[nH]1	-92
Cc1cccc2c(C(=O)OCC(=O)c3cccc([N+](=O)[O-])c3)cc(-c3ccccc3)nc12	1
COCCNC(=O)c1ccc2c(c1)nc(C)n2-c1ccccc1OC	-129
NC(=O)c1c(NC(=O)c2ccc(F)cc2)sc2c1CCCC2	-12
CCc1ccc(Nc2cc(C(=O)O)c3ccccc3n2)cc1	-3
CCOC(=O)c1ccc2c(c1)C1C=CCC1C(C(=O)O)N2 (stereo not drawn)	-48
COc1ccc(NC(=O)c2sc3nc(C)c(C(=O)Nc4ccc(C)cc4C)c(-c4ccco4)c3c2N)cc1OC	-7
COC(=O)C1=C(C)N(C)C(C)=C(C(=O)OC)C1c1ccc(OCc2ccccc2)c(OC)c1	-5
CC1=C(C(=O)Oc2ccccc2)C2(C)C3C(=O)N(Cc4ccccc4)C(=O)C3C1C1C(=O)N(Cc3ccccc3)C(=O)C12 (stereo not drawn)	-91
SMILES	14-3-3g Raf
CNc1cc(Nc2ccc(C)cc2)c2c3c(onc13)-c1ccccc1C2=O	-89
COc1ccccc1CNC(=O)c1ccc(N2CCCC2=O)cc1	-5
O=C(NCc1ccccn1)C1CCN(S(=O)(=O)c2cnc[nH]2)CC1	59*!
CCCCCCSc1nnc2c(n1)OC(c1ccsc1)Nc1ccccc1-2 (stereo not drawn)	-36
COCCNc1ncnc2ccccc12	31*
Cc1c(C(=O)N(C)C)sc2c1c(=O)n(-c1ccc(Cl)cc1)c(=O)n2CC(=O)OCc1ccccc1	7
COc1ccc(C)cc1NC(=O)CCN1CCCC1	1
CCN(C(=O)CCN1C(=S)NC(C)(C)CC1C)c1ccc(C)c(C)c1 (stereo not drawn)	51*
COCCCNC(=O)c1cccn2c(=O)c3cc4ccccc4cc3nc12	-12
COc1cccc2c1C(=O)c1c(O)c3c(c(O)c1C2=O)C[C@@](O)(C(C)=O)C[C@@H]3O[C@H]1C[C@H](N)[C@H](O)[C@H](C)O1	-4
O=c1[nH]c2ccccc2nc1Cc1ccc(F)cc1	1
CCN1/C(=C/c2ccc3ccccc3[n+]2CC)Sc2ccc(C)cc21	-236
CCC1=C(C)C(c2ccccc2)NC(=S)N1 (stereo not drawn)	2
CCOC(=O)CC(=O)CSc1nc(-c2cccs2)ccc1C#N	-53
COc1ccc(N=Cc2cc(Br)ccc2O)c(OC)c1	-50
O=C(COc1ccc([N+](=O)[O-])cc1)Nc1cccnc1	31*
O=C(CN1C(=O)c2ccccc2C1=O)NCc1ccccn1	14
Cn1c(=O)c(NCCO)c2c3c(cccc31)C(=O)c1ccccc1-2	168*
O=C(Nc1ccccc1Br)c1cc(S(=O)(=O)N2CCc3ccccc32)ccc1F	-32
COC(=O)C1=C(C)NC(C)=C(C(=O)OC)C1c1ccc(-c2ccc(Cl)cc2)o1	-21
O=C1Nc2cc(C(=O)N3CCOCC3)ccc2SC1N1CCCC1 (stereo not drawn)	-6
COc1ccc(C2CC(c3ccc(I)cc3)Nc3nnnn32)c(OC)c1 (stereo not drawn)	4
O=C(NCc1ccco1)c1ccc(N2CC3CC(C2)c2cccc(=O)n2C3)c(NC(=O)c2ccncc2)c1 (stereo not drawn)	2
O=C(CN(Cc1ccccc1)S(=O)(=O)c1ccc(Br)cc1)NCc1ccncc1	-2
Cn1ccnc1SCC(=O)c1ccc(Cl)cc1	8
SMILES	14-3-3g Raf
O=C(CSc1nc2ccc(N=Cc3cc(I)ccc3O)cc2s1)Nc1ccccc1	-36
Cc1cc(Br)ccc1N=Cc1c(O)ccc2ccccc12	-2
Cc1ccc(CSc2nnc3c(n2)OC(c2ccccn2)Nc2ccccc2-3)cc1 (stereo not drawn)	-6
CCCCSc1nnc2c(n1)OC(c1cccc(OCC)c1OC)Nc1ccccc1-2 (stereo not drawn)	70*
Cc1cc(NS(=O)(=O)c2ccc(NC(=O)CCN3C(=O)c4ccccc4C3=O)cc2)no1	-10
O=C(C[n+]1cccc(Br)c1)c1ccccc1	3
CC1(C)CC2(CC(C)(C)N1)OC(=O)N(CCCO)C2(C)O (stereo not drawn)	0
CC(C(=O)NC1CCCCC1)N1C(=O)c2ccccc2C1=O (stereo not drawn)	-4
O=C(NC1CCCCCC1)c1c(O)c2ccccc2[nH]c1=O	-6
COCCCNC(=O)CSc1ccc2c3c(cccc13)C(=O)c1ccccc1-2	105*
CCC(Cc1ccccc1)NS(=O)(=O)c1ccc2c(c1)CCN2C(=O)C1CCC1 (stereo not drawn)	-3
CCC1=NNc2cccc3c(OC)ccc1c23	142*
NC(=O)c1ccc(N2CCCCC2)c(N2C(=O)CCC2=O)c1	-1
CC(C)CC1CCCC(CC(C)C)N1CCO (stereo not drawn)	-4
CC(=O)Nc1ccc(N=Cc2nc(-c3ccc(C)cc3)oc2O)cc1	-6
O=C(CN1C(=O)COc2ccccc21)N1CCCCC1	-6
COc1ccc(-c2cc(C(F)(F)F)nc(N3CCC(C)CC3)n2)cc1OC	-13
CC(N)C(=O)N1CCOCCOCCN(C(=O)C(C)N)CCOCCOCC1 (stereo not drawn)	+
CC(=O)N1c2ccc(S(=O)(=O)CCC(=O)NCc3ccccc3)cc2CC1C (stereo not drawn)	20
c1ccc(SCCN2CCOCC2)cc1	-2
COc1ccc(OC)c(NC(=O)c2c(NC(=O)c3cccs3)sc3c2CCCC3)c1	-7
CCn1c(CSc2nccn2C)nc2cc(C(=O)O)ccc21	57*
O=C(Nc1ccc(OC(F)(F)C(F)F)c(NC(=O)c2cccc([N+](=O)[O-])c2)c1)c1cccc([N+](=O)[O-])c1	3
CCCCC1=NN(C(=O)c2ccc(O)cc2)C(O)(C(F)(F)F)C1 (stereo not drawn)	-6
COc1ccc(NC(=O)C23CCC(C2)C(C)(C)C3=O)cc1 (stereo not drawn)	1
CCOC(=O)c1cnc2c(C#N)cnn2c1C	141*
CCOC(=O)CCN(Cc1ccccc1)S(=O)(=O)c1ccc(Cl)cc1	-4
CSc1nnc2c(n1)OC(c1ccc(C)cc1)Nc1ccccc1-2 (stereo not drawn)	6
CC1(C)OC(=O)N(CCCCCC(=O)O)C1(C)O (stereo not drawn)	-5

Assay outcomes from PubChem.
